Results filed as inconclusive are left out. Where a call stands in place of a potency, no number is given. Active and inactive are the calls of the source. The call rests on the fitted dose curve; in most records, active means well fitted curve in the direction sought with a large enough effect in the repeat runs; inconclusive means weak or mixed curves; inactive means no such curve, though single readings can be large; an effect the other way counts as inactive or inconclusive.
Test: qHTS assay to identify small molecule antagonists of the androgen receptor (AR) signaling pathway using the MDA cell line - cell viability counter screen (AID 743041; further: nearly all actives have a fitted effect of over 45% in size)
Conditions: MDA-kb2 viability, CellTiter-Fluor, 16 h, cells co-treated with R1881 androgen agonist; series mostly up to 70.3 µM
In short: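 Compound exposure lasted 16 h at 37C in MDA-kb2 AR-luc cells stimulated with R1881. Protease-based CellTiter-Fluor reagent was applied for the final 30 min and fluorescence measured.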

Row | Structure (SMILES) | Potency
1 | C[C@@H]1CN(c2c(F)c(N)c3c(=O)c(C(=O)O)cn(C4CC4)c3c2F)C[C@H](C)N1 | inactive
2 | CC1(C)C(=O)N(Cl)C(=O)N1Br | inactive
3 | CCCCCCC | inactive
4 | CCC/C=C/CO | inactive
5 | CCOC(=O)c1ccccc1O | inactive
6 | Cc1ccc([N+](=O)[O-])cc1Cl | inactive
7 | OCCN1CCN(CCO)CC1 | inactive
8 | COc1ccccc1OCC(O)COC(N)=O (configuration not stated) | inactive
9 | C=O | inactive
10 | CC/C=C\CCOC(=O)CCCCC | inactive
11 | CCOc1ccc(NC(N)=O)cc1 | inactive
12 | Clc1cccc(-c2cc(Cl)cc(Cl)c2)c1 | inactive
13 | CC1=CC(=O)CC(C)(C)C1=O | inactive
14 | CN(CC1(C)CCCO1)S(=O)(=O)c1ccc(Cl)c(S(N)(=O)=O)c1 (configuration not stated) | inactive
15 | C=CCCCCCCCCO | inactive
16 | CC1=NN(c2cc(Cl)c(S(=O)(=O)O)cc2Cl)C(=O)C1N=Nc1ccc(S(=O)(=O)O)cc1 (configuration not stated) | inactive
17 | O=C(O)C(=O)Cc1c[nH]c2ccccc12 | inactive
18 | CS(=O)(=O)c1ccc([C@@H](O)[C@@H](CF)NC(=O)C(Cl)Cl)cc1 | inactive

Row | Structure (SMILES) | Potency
19 | COc1ccc2nc(NC(=O)Nc3ccccc3)sc2c1 | inactive
20 | O=c1oc2c(O)c(O)cc3c(=O)oc4c(O)c(O)cc1c4c23 | inactive
21 | CCC(=O)Nc1ccc(O)cc1 | inactive
22 | Cc1nnc(SCC2=C(C(=O)O)N3C(=O)[C@@H](NC(=O)Cn4cnnn4)[C@H]3SC2)s1 | inactive
23 | Cc1ccc([N+](=O)[O-])c(N)c1 | inactive
24 | CCCOCCC | inactive
25 | C=CC1CO1 (configuration not stated) | inactive
26 | Cc1ccc(C(C)C)cc1O | inactive
27 | O=C1CCCCCCCCCCC(=O)OCCO1 | inactive
28 | COc1cc(Cl)ccc1Cl | inactive
29 | CCNCCO | inactive
30 | CCc1nnc(NS(=O)(=O)c2ccc(N)cc2)s1 | inactive
31 | FC(F)(F)c1ccccc1 | inactive
32 | CC(C)OC(C)C | inactive
33 | ClC(Cl)Cl | inactive
34 | CCCN(CCC)C(=O)C(CCC(=O)O)NC(=O)c1ccccc1 (configuration not stated) | inactive
35 | CC1(C)O[C@@H]2C[C@H]3[C@@H]4CCC5=CC(=O)CC[C@]5(C)[C@@]4(F)[C@@H](O)C[C@]3(C)[C@]2(C(=O)CCl)O1 | inactive
36 | O=C(O[C@@H](C(=O)O)[C@@H](OC(=O)c1ccccc1)C(=O)O)c1ccccc1 | inactive

Test: qHTS assay to identify small molecule antagonists of the thyroid receptor (TR) signaling pathway - cell viability counter screen (AID 743064); further: nearly all actives have a fitted effect of over 50% in size
Conditions: GH3.TRE-Luc viability, CellTiter-Fluor, 24 h; series mostly up to 70.3 µM
In short: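 Compounds were tested on GH3.TRE-Luc cells in the presence of T3 at 1 nM final. Following 23.5 h at 37 °C, cell viability was quantified by CellTiter-Fluor.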

Row | Structure (SMILES) | Potency
37 | C[C@@H]1CN(c2c(F)c(N)c3c(=O)c(C(=O)O)cn(C4CC4)c3c2F)C[C@H](C)N1 | inactive
38 | CC1(C)C(=O)N(Cl)C(=O)N1Br | inactive
39 | CCCCCCC | inactive
40 | CCC/C=C/CO | inactive
41 | CCOC(=O)c1ccccc1O | inactive
42 | Cc1ccc([N+](=O)[O-])cc1Cl | inactive
43 | OCCN1CCN(CCO)CC1 | inactive
44 | COc1ccccc1OCC(O)COC(N)=O (configuration not stated) | inactive
45 | C=O | inactive
46 | CC/C=C\CCOC(=O)CCCCC | inactive
47 | CCOc1ccc(NC(N)=O)cc1 | inactive
48 | Clc1cccc(-c2cc(Cl)cc(Cl)c2)c1 | inactive
49 | CC1=CC(=O)CC(C)(C)C1=O | inactive
50 | CN(CC1(C)CCCO1)S(=O)(=O)c1ccc(Cl)c(S(N)(=O)=O)c1 (configuration not stated) | inactive
51 | C=CCCCCCCCCO | inactive
52 | CC1=NN(c2cc(Cl)c(S(=O)(=O)O)cc2Cl)C(=O)C1N=Nc1ccc(S(=O)(=O)O)cc1 (configuration not stated) | inactive
53 | O=C(O)C(=O)Cc1c[nH]c2ccccc12 | inactive
54 | CS(=O)(=O)c1ccc([C@@H](O)[C@@H](CF)NC(=O)C(Cl)Cl)cc1 | inactive

Row | Structure (SMILES) | Potency
55 | COc1ccc2nc(NC(=O)Nc3ccccc3)sc2c1 | inactive
56 | O=c1oc2c(O)c(O)cc3c(=O)oc4c(O)c(O)cc1c4c23 | inactive
57 | CCC(=O)Nc1ccc(O)cc1 | inactive
58 | Cc1nnc(SCC2=C(C(=O)O)N3C(=O)[C@@H](NC(=O)Cn4cnnn4)[C@H]3SC2)s1 | inactive
59 | Cc1ccc([N+](=O)[O-])c(N)c1 | inactive
60 | CCCOCCC | inactive
61 | C=CC1CO1 (configuration not stated) | inactive
62 | Cc1ccc(C(C)C)cc1O | inactive
63 | O=C1CCCCCCCCCCC(=O)OCCO1 | inactive
64 | COc1cc(Cl)ccc1Cl | inactive
65 | CCNCCO | inactive
66 | CCc1nnc(NS(=O)(=O)c2ccc(N)cc2)s1 | inactive
67 | FC(F)(F)c1ccccc1 | inactive
68 | CC(C)OC(C)C | inactive
69 | ClC(Cl)Cl | inactive
70 | CCCN(CCC)C(=O)C(CCC(=O)O)NC(=O)c1ccccc1 (configuration not stated) | inactive
71 | CC1(C)O[C@@H]2C[C@H]3[C@@H]4CCC5=CC(=O)CC[C@]5(C)[C@@]4(F)[C@@H](O)C[C@]3(C)[C@]2(C(=O)CCl)O1 | inactive
72 | O=C(O[C@@H](C(=O)O)[C@@H](OC(=O)c1ccccc1)C(=O)O)c1ccccc1 | inactive

Test: qHTS assay to identify small molecule antagonists of the thyroid receptor (TR) signaling pathway (AID 743065); further: nearly all actives have a fitted effect of over 55% in size
Conditions: GH3.TRE-Luc, T3-stimulated luciferase inhibition, 23.5 h; series mostly up to 70.3 µM
In short: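 GH3.TRE-Luc rat pituitary cells (two TREs driving luciferase) were dosed with compound, then stimulated with 1 nM T3 (final) for 23.5 h at 37 C. ONE-Glo luminescence was the read-out, with CellTiter-Fluor fluorescence as the cytotoxicity counter-screen.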

Row | Structure (SMILES) | Potency
73 | CCC/C=C/CO | inactive
74 | CCOC(=O)c1ccccc1O | inactive
75 | Cc1ccc([N+](=O)[O-])cc1Cl | inactive
76 | COc1ccccc1OCC(O)COC(N)=O (configuration not stated) | inactive
77 | C=O | inactive
78 | CCOc1ccc(NC(N)=O)cc1 | inactive
79 | Clc1cccc(-c2cc(Cl)cc(Cl)c2)c1 | inactive
80 | CN(CC1(C)CCCO1)S(=O)(=O)c1ccc(Cl)c(S(N)(=O)=O)c1 (configuration not stated) | inactive
81 | CS(=O)(=O)c1ccc([C@@H](O)[C@@H](CF)NC(=O)C(Cl)Cl)cc1 | inactive
82 | Cc1nnc(SCC2=C(C(=O)O)N3C(=O)[C@@H](NC(=O)Cn4cnnn4)[C@H]3SC2)s1 | inactive
83 | Cc1ccc([N+](=O)[O-])c(N)c1 | inactive
84 | C=CC1CO1 (configuration not stated) | inactive
85 | Cc1ccc(C(C)C)cc1O | inactive
86 | O=C1CCCCCCCCCCC(=O)OCCO1 | inactive
87 | COc1cc(Cl)ccc1Cl | inactive
88 | CCc1nnc(NS(=O)(=O)c2ccc(N)cc2)s1 | inactive
89 | FC(F)(F)c1ccccc1 | inactive
90 | ClC(Cl)Cl | inactive
91 | CCCN(CCC)C(=O)C(CCC(=O)O)NC(=O)c1ccccc1 (configuration not stated) | inactive
92 | CC1(C)O[C@@H]2C[C@H]3[C@@H]4CCC5=CC(=O)CC[C@]5(C)[C@@]4(F)[C@@H](O)C[C@]3(C)[C@]2(C(=O)CCl)O1 | inactive

— PubChem BioAssay (Tox21)
